Consider 69 sequences from PubChem BioAssay AID1508600 (Functional Genomics Laboratory (NCATS/FGL), 2020).

The campaign covered roughly 53,000 sequences. About 3,700 (7%) were called active. Only a selection was taken, and actives are over-represented in it overall. Unmarked numbers belong to inactive results.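 The calls were made as follows: active = gene knockdowns whose robust z-score for IL-1 alpha signal is at least 2 or at most -2, so actives lie on both sides; inactive = the rest.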

This assay can be described thus: Components of the Cytosolic LPS Sensing Pathway: Gene Identification via Genome-wide siRNA Screen.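 Also: robust z of the log signal after scaling to non-targeting control siRNA wells of the plate.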 To be noted: RAW264.7 macrophages, IL-1a HTRF, actives lie on both sides, screened at 100 nM (by protocol), cells primed 5 h with Pam3CSK4 first. The method, boiled down: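 Read-out: IL-1a HTRF on supernatant, divided by plate negative-control median ×100, log-transformed and converted to robust z-score. Cells were RAW264.7 given 100 nM siRNA, Pam3CSK4-primed 5 hours, then LipidA-transfected 24 hour.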
On to “CCGUCAGUGAAUUCUUGAATT against Birc5”, for which the z-score is 0.342. With GGUUCUGGUUGAUAGAGAUTT against 4931428L18Rik, the z-score is 0.373. GGAAAUAAUUCACUCACCATT against Eya1: the z-score is -2.99 (active).

As for GCCCAUUUUAGUAAACGAATT against Dspp, the z-score is 1.87.

As to GGGCUAGAGGAAAACGAAATT against Crot, the z-score is 1.64. Turning to GCCCAGCUCAAAUCUCCAUTT against Defb41, the z-score was 1.05. As for GGUUUUAUUAACUCUGUGATT against Olfr1013, the z-score was 0.453. On to GGAUGCUUUACCAAAUGAATT against Slc44a3, for which the z-score was 0.147. As for GCACCGAGUGGAAUAAUCATT against Lrp12, the figure is 3.44 (active). As for GCCUUAAUGCUUCAAGGUGTT against Hspd1, the figure is 0.021; as for CCUUCUAGAGUACAUCAUATT against Prl7d1, 0.298. Next, GAACGGGUUACCAUGUGGUTT against Xkr9: 0.546. GCUACCUAUGCCAAUAUCATT against Efemp1: the z-score was -0.787. As to GGAUCUUGGCUAAAGAGGGTT against Slc25a25, the z-score is 0.0129. Consider CCUAGUCCUGAUUUAUCAGTT against Ddx39b, for which the z-score is -2.02 (active). Regarding GGUUGUCAUUCUUAUCCUUTT against Mageb1, the z-score was 0.57. In the case of CCAUGAGUUCAGAUGAUGATT against Ints10, the z-score is -1.11. As for GGACACUAUAAGAAAGGAATT against Fnta, the figure is 0.708. Turning to GCCACAACAACUUGAGCAGTT against Amigo1, the z-score was 2.36 (active).

On to GGACUUCUUCUAUUUCAUATT against Fam20a, for which the z-score is -0.986. For CGUGCAUGUGUAAGUCAGGTT against Hpvc2, the z-score was 0.68. For GGAGAUUUUCAAGAGACUCTT against 0610010F05Rik, the z-score was 1.94. GGUAAAAGCUGUUUGAGAGTT against Smim3: the z-score is -3.43 (active). Take GAAAAACUGCUGUUUUGGATT against Ly6g6d: the z-score is 1.87. In the case of CCAUCUAGUGCUGUAUUUCTT against Rnf215, the z-score is 0.67. In the case of GCUCUAUGAGAGUAUAUUATT against Tamm41, the z-score is -0.495. For GGCACCUACAUCCUUAUUGTT against Ptprn, the z-score is -0.16. Take GCUCUGAUGUCAACCUUCCTT against Fam174c: the z-score is -2.23 (active).

For GGCAUGAUGCUGAUCAUUCTT against Olfr1100, the z-score is -0.0763.

For GGGUGCGGAAAUUCAUUAATT against Mpv17l2, the z-score is 0.803. On to GGAGCUACUGUACCUUGCUTT against Ncapg2, for which the z-score is -1.29. For GGAAAGUGGACACCUUCCATT against Vezt, the z-score is 1.2. In the case of GGGAUACCCGGCGUAAUCUTT against Col4a2, the z-score was 1.31. For GGUUUUUCAGUGACACAUGTT against Vmn1r192, the z-score is 2.26 (active). Turning to GGUCUGAAGAAGAUUCUGGTT against Unc45a, the z-score is 0.33. For GGCACCCAUUCCUAAAAUGTT against Hmgn5, the z-score is -0.929.

On to GGGAAGAACUGUGAUUAUUTT against Hspd1, for which the z-score was 0.625. As for GGUCCUGUUAAACUGAAAGTT against Fkbp1a, the figure is -1.45.

On to GGCGAUUUACAACUUUGGATT against H2aw, for which the z-score is 0.0941.

Consider GGUGGUGCCAAGAUGUUGUTT against Aste1, for which the z-score is 2.26 (active). As for GGCCUUUGCACGUGGAUUGTT against Zfp420, the z-score was -0.221.

In the case of GCAACAGUGAAAUAGCACATT against Krit1, the z-score is 0.179.

Turning to CGUGCAUCCCUAUAUCCUATT against Panx2, the z-score was 0.343.

Regarding GUACACCACAAUCCUCACCTT against Olfr677, the z-score is -0.0852. GCAUAUCGCUUUUGUGAGCTT against E2f6: the z-score is 2.31 (active).

GGCUAACACUUAAAUUAGCTT against Atoh8: the z-score was 0.00248. As for GGUGACUAGGAAGAACACGTT against Tmem9b, the figure is 1.99; as for GCACUUUGACAUUUUGGUATT against Arl4c, -0.0352.

With GGUUUAAGCUUUUUGUGGATT against D130079A08Rik, the z-score was 0.0133.

For CGCAGCUUUCUAUACUGGCTT against Ngf, the z-score was 2.41 (active). On to GAACAGUCCUUUUAUGGAUTT against Vmn1r33, for which the z-score was 0.38. As for GGAUCGUAGAACACCCUUCTT against Robo2, the figure is -0.00164; as for CCGGUUACAAACUCAACUGTT against Syne3, -0.285; as for GGAACAUUCUAGAAUCUGUTT against Rps6kb2, 0.986. As for GGGCUUUGAUCAGUUCUACTT against Hoxd11, the figure is 1.88; as for GCAUGAUCAAAUUGUAUCUTT against Nde1, -2.21 (active). As for GCCGUAGAUUUCCUUGAGUTT against Isca1, the figure is -0.0435; as for GACAGUGCACGAUCUGAUUTT against Pfn3, 0.274.

With GGUAGACACACACAUUCAUTT against Ampd3, the z-score was 0.633. Next, GGUACACUAUGAGGUCUGCTT against Traf2: 2.07 (active). Consider GGCUCCUCUCCAAGAAUAUTT against Prr14l, for which the z-score is 2.03 (active). For CGACCUGUGGGAAGAUAUUTT against Apoa5, the z-score was -0.992. As to CCUUCUAAUUAUCACCAAATT against Arhgap18, the z-score is -0.102. Regarding GACAUACAAUCUCCUACAUTT against Olfr478, the z-score is 0.818.

With GCAAAGACAAUCUUUAAGGTT against Pde4d, the z-score is -0.747.

Take GCUACUCAUUUAGCAGAGATT against Olfr76: the z-score is -0.887.

As for GGCACAUUGCUGAAGCCCATT against Aldoa, the z-score was -2.42 (active). As for GGCAAAUCAAGCAGAAAAUTT against Ncor1, the figure is 0.739. As to GCAACUAUACUGGACAAUUTT against Olfr328, the z-score was -1.19.
